# Inconclusive results are not listed. Active and inactive are the calls of the source. The calls were made as follows, unless noted: active = hit-call score of the fitted dose curve at least 0.9, where 1 is the maximum; inconclusive = response in the unintended direction; inactive = score below 0.9.
# Assays:
# [1] = CCTE_Deisenroth_AIME_384WELL_CTox_Active: Cytotoxicity Assessment (CTOX) in CCTE's 384-well Estrogen Receptor Transactivation Assay with AIME metabolic competence (metabolism positive), Deisenroth Lab (AID 2284037);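 also: chemicals first conditioned 2 h by alginate-bound induced rat liver S9 before cells; activity means signal loss indicating cell death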
# Procedure, shortened: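 Cytotoxicity in VM7Luc4E2 breast cells, 24 hour, measured as protease-substrate fluorescence loss, after 2-hour metabolic conditioning with induced rat hepatic S9 in alginate microspheres. Concentrations 0.002 - 200 uM, 10 points, bidirectional fitting.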
# [2] = target: Estrogen receptor (Homo sapiens) (UniProt P03372); assay: CCTE_Deisenroth_AIME_384WELL_LUC_Inactive: CCTE's 384-well Estrogen Receptor Transactivation Assay without AIME metabolic competence (ERTA luciferase; metabolism negative), Deisenroth Lab (AID 2284038);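 also: VM7Luc4E2 breast cells given medium preincubated 2 h with S9-free microspheres; hits raise estrogen receptor luciferase signal so potencies reflect agonists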
# Procedure, shortened: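 Metabolism-negative mode: AIME lids stamped in alginate-water, no hepatic S9. 2 h chemical incubation → medium onto VM7Luc4E2 ERTA, 24 h. Readout luciferase luminescence; gain-of-signal fit vs 17beta-estradiol. Conc. 0.002 - 200 uM.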
# [3] = CCTE_Deisenroth_AIME_384WELL_CTox_Inactive: Cytotoxicity Assessment (CTOX) in CCTE's 384-well Estrogen Receptor Transactivation Assay without AIME metabolic competence (metabolism negative), Deisenroth Lab (AID 2284039);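 also: cell viability via live-cell protease substrate cleaved to fluorescent probe; cells exposed 24 h to medium preincubated 2 h with alginate-water beads without S9; loss of fluorescence signal means loss of viability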
# Procedure, shortened: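 Fluorescent protease-substrate viability readout after 24 h exposure of VM7Luc4E2 cells to conditioned medium. Chemicals (0.002–200 uM) first sat 2 h over alginate-water beads, no S9. Data fitted bidirectionally, loss of signal meaning viability loss.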
# [4] = target: Estrogen receptor (Homo sapiens) (UniProt P03372); assay: CCTE_Deisenroth_AIME_384WELL_LUC_Shift: CCTE's 384-well Estrogen Receptor Transactivation Assay with AIME metabolic competence data shift (ERTA luciferase; difference in metabolism positive and negative), Deisenroth Lab (AID 2284041; active = hit-call score of the fitted dose curve at least 0.9, where 1 is the maximum; inactive = score below 0.9;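 also: shift is response with S9 minus without S9 so positive means metabolism raised ER signal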)
# Procedure, shortened: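 Test chemicals (0.002–200 uM, 10-point) were pre-incubated 2 h with alginate microspheres containing phenobarbital/beta-naphthoflavone-induced male Sprague Dawley rat liver S9 or water, then medium was transferred to VM7Luc4E2 cells for 24 h luciferase readout; shift = S9-positive minus S9-negative normalized response.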
# DIO2 (gene 1734) = assay: CCTE_GLTED_hDIO2: CCTE's human Deiodinase 2 (DIO2) Inhibition Assay, Great Lakes Toxicology and Ecology Division (GLTED) Lab (AID 2284050)
# Procedure, shortened: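 Triplicate cell-free incubations (3 h) of human DIO2 with chemical preceded colorimetric Sandell-Kolthoff quantitation of liberated iodide; DMSO served as negative control for curve fitting.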
# Sequence of Estrogen receptor (Homo sapiens) (P03372 whole entry, looked up): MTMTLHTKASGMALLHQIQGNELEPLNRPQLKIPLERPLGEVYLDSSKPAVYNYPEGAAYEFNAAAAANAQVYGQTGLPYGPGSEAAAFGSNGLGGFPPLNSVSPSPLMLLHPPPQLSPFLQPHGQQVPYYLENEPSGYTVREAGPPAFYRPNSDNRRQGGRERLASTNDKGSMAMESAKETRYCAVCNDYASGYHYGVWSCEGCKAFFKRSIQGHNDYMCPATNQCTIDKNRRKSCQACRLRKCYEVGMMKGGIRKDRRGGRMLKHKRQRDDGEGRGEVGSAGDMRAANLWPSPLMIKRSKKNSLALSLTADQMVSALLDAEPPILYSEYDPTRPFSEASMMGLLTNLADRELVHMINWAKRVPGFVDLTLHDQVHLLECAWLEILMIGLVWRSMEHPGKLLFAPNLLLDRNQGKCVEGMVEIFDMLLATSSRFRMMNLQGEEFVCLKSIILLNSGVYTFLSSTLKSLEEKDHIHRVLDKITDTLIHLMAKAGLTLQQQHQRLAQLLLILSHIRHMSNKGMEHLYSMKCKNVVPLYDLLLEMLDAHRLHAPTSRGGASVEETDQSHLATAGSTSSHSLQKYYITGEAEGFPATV
smiles,measurement,setting,value
O=C(O)/C=C/c1ccccc1,outcome,[1],inactive
same,outcome,[2],inactive
same,outcome,[3],inactive
same,outcome,[4],inactive
CCCCCCCCCCCCCC(=O)OC(C)C,outcome,[2],inactive
same,outcome,[4],inactive
CO[Si](C)(C)OC,outcome,[2],inactive
same,outcome,[4],inactive
CCCCCCCOC(=O)c1ccc(O)cc1,AC50,DIO2 (gene 1734),106 µM (active)
CCCCNS(=O)(=O)c1ccc(C)cc1,outcome,[2],inactive
same,AC50,[4],0.0002 µM (active)
O=C(O)CC(C(=O)O)S(=O)(=O)O (stereo unspecified),outcome,[2],inactive
same,outcome,[3],inactive
same,outcome,[4],inactive
CCCCCCCCCCCCc1ccc(O)cc1,AC50,[1],72.1 µM (active)
same,AC50,[2],1.01 µM (active)
same,AC50,[3],86.1 µM (active)
same,outcome,[4],inactive
same,AC50,DIO2 (gene 1734),69.7 µM (active)
O=C(O)c1cc(O)c2ccccc2c1O,AC50,[1],34.5 µM (active)
same,AC50,[3],56.4 µM (active)
same,outcome,[4],inactive
same,AC50,DIO2 (gene 1734),51 µM (active)
CCCCNC(=S)NCCCC,outcome,[2],inactive
same,outcome,[4],inactive
O=C(O)C1CCC(C(=O)O)CC1 (stereo unspecified),outcome,[1],inactive
same,outcome,[2],inactive
same,outcome,[4],inactive
CCCCCCOc1ccc(N)cc1,outcome,[1],inactive
same,AC50,[2],53.9 µM (active)
same,AC50,[4],42.7 µM (active)
CCCCCCCCC(CO)CCCCCC (stereo unspecified),outcome,[2],inactive
same,outcome,[4],inactive
Cc1ccc([N+](=O)[O-])cc1N,outcome,[1],inactive
same,outcome,[2],inactive
same,outcome,[4],inactive
CCOC(=O)C1=NOC(c2ccccc2)(c2ccccc2)C1,outcome,[2],inactive
same,outcome,[3],inactive
same,outcome,[4],inactive
CC1(C)[C@@H]2CC[C@@]1(C)C(=O)C2,outcome,[2],inactive
same,outcome,[4],inactive
CC(=O)/C=C/C1C(C)=CCCC1(C)C (stereo unspecified),outcome,[2],inactive
same,outcome,[3],inactive
same,outcome,[4],inactive
CCCCC/C=C\C/C=C\CCCCCCCC(=O)O,outcome,[1],inactive
same,outcome,[2],inactive
same,outcome,[3],inactive
same,outcome,[4],inactive
same,AC50,DIO2 (gene 1734),36.8 µM (active)
O=C(O)c1ccc2c(c1)C(=O)OC2=O,outcome,[2],inactive
same,outcome,[4],inactive
COC(=O)c1ccccc1C,outcome,[2],inactive
same,outcome,[3],inactive
same,outcome,[4],inactive
CC(C)=CCCC(C)=CC#N,outcome,[2],inactive
same,outcome,[4],inactive
CCCCCCCCCC[N+](C)(CCCCCCCCCC)CCC[Si](OC)(OC)OC,AC50,[1],49.4 µM (active)
same,AC50,[3],100 µM (active)
same,outcome,[4],inactive
CCC(C)(O)CCCC(C)C (stereo unspecified),outcome,[2],inactive
same,AC50,[4],67.7 µM (active)
CC(C)(C)N,outcome,[2],inactive
same,outcome,[3],inactive
same,outcome,[4],inactive
C/C=C/C=C/CCCCCCCO,outcome,[1],inactive
same,outcome,[2],inactive
same,AC50,[3],151 µM (active)
same,outcome,[4],inactive
same,AC50,DIO2 (gene 1734),19.9 µM (active)
C=CCOC(=O)c1ccc(C(=O)OCC=C)c(C(=O)OCC=C)c1,outcome,[1],inactive
same,outcome,[2],inactive
same,outcome,[4],inactive
CC(=O)OCc1ccccc1,outcome,[2],inactive
same,outcome,[3],inactive
same,outcome,[4],inactive
CC(C)(C)NC(=O)[C@H]1CC[C@H]2[C@@H]3CC[C@H]4NC(=O)C=C[C@]4(C)[C@H]3CC[C@]12C,outcome,[4],inactive
